Compound activity: PubChem, Sanford-Burnham Center for Chemical Genomics
KKLEB tox = counter-screen for CF NF-kB inhibitors: cytotoxicity; KKLEB CF airway cells viability, ATPlite luminescence, overnight; hits give low values; cells stimulated with P. aeruginosa culture filtrate; AID 602141; activity change (cytotoxicity), % at 5 µM; 360,000 tested, 0.36% active;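 active means corrected activity change at or below -50% at 5 µM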
HIF-2a block = inhibitors of HIF-2a. 786-0 RCC cells HIF-2a reporter, luciferase luminescence, overnight. inhibition, % at 18.8 µM. 360,000 tested, 0.72% active. AID 624352;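 active means inhibition of the luminescence signal of 40% or more relative to plate controls, in a single-dose primary screen at 18.75 µM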
CF NFkB inh = inhibitors of cystic fibrosis induced NF-kB | KKLEB NF-kB-GFP reporter, PAF-induced, GFP fluorescence overnight | inhibition, % at 5 µM | 360,000 tested, 0.86% active | AID 588850;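 active means at least 50% inhibition at 5 µM, scaled per plate between neutral and stimulator controls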;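 further: PAF is a Pseudomonas aeruginosa culture filtrate used as stimulus; plate controls were PAF-stimulated DMSO wells for no effect and unstimulated DMSO wells for full effect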
TROY NFkB inh = inhibitors of TROY-dependent NF-kB signaling; Q293 LMP1-TROYcd NF-kB luciferase reporter, 4 h; inhibition, % at 10 µM; 360,000 tested, 0.98% active; AID 1347056;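 active means compounds whose plate-normalised and pattern-corrected inhibition of the luciferase reporter signal at the single screening dose is 50% or more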
Peg3 promoter = reduces Peg3 promoter-driven luciferase expression in HeLa. HeLa PEG-Prom luciferase reporter, luminescence, overnight. 360,000 tested, 1.7% active. inhibition, % at 20 µM;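 active means inhibition of at least 50% at 20 µM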
TWEAK Fn14 block = blocks TWEAK-Fn14 interaction in a reporter cell assay. 360,000 tested, 2% active. TWEAK-stimulated Fn14 reporter cells, luciferase luminescence, 8 h. inhibition, % at 10 µM; in the data active means inhibition above about 50%
Numbers without * were called inactive; x = no result shown; ! = not confirmed by another sample. Compounds with a hit are over-represented: about 4% of the library has one in this group of screens.

SMILES	KKLEB tox	HIF-2a block	CF NFkB inh	TROY NFkB inh	Peg3 promoter	TWEAK Fn14 block
O=[N+]([O-])c1cc([N+](=O)[O-])c(Oc2cccnc2Br)cc1NN1CCCCC1	-10	13	4	-16	19	-8
Cc1ccc(C(=O)N2CCN(c3ccc(NC(=O)c4ccc5c(c4)OCCO5)cc3)CC2)cc1	-11	13	15	57*	27	76*
CCCc1cc(C(=O)Nc2cc(C)ccc2O)no1	1	-317	-21	-22	-342	-24
CCN1CCN(Cc2ccc(NC(=O)c3cc(NC(=O)N4CCNC4=O)cc(OC)c3)cc2C(F)(F)F)CC1	-18	-37	34	-12	97*!	11
CCOC(=O)C1=C(Nc2ccc(OC)cc2)C(N)=NC1=N	-15	-234	30	-29	-410	14
CN(C)S(=O)(=O)c1ccc(C(=O)/C=C/c2cccnc2)cc1	7	27	12	8	100*	5
CCSc1ccc2c(c1)N(CCCN1CCN(C)CC1)c1ccccc1S2	16	-4	-18	0	57*	-14
CC(C)Oc1ccc(F)cc1-c1cc(C(=O)NCc2cc(C(F)(F)F)cc(C(F)(F)F)c2)[nH]n1	6	-24	28	48	22	51*
Cc1ccc(-c2nc3c4ccccc4ccn3c2Cc2ccsc2)cc1	-10	-90	10	4	-79	-4
O=C(CSc1nc2ccc(Cl)cc2[nH]1)NC1CCCc2ccccc21 (stereo not drawn)	1	25	2	52*	34	63*
Cc1noc2ncnc(Sc3ccc(Cl)cc3)c12	-12	34	36	49	102*	65*
CCOC(=O)C1=C(CS(=O)(=O)c2ccccc2)NC(=O)NC1c1ccccc1OC (stereo not drawn)	1	6	0	-1	14	-11
COc1cccc(C(=O)Oc2ccccc2/C=C\C(=O)c2cc3ccccc3o2)c1	-13	-121	-1	-67	105*	43
Cc1ccccc1Nc1nc(N)nc(CSc2nc3ccccc3c(=O)n2CCCO)n1	-11	6	2	-7	19	1
Cc1ccc(C)c(/C=C/C(=O)c2ccccc(=O)c2O)c1	-11	72*	-17	5	17	32
N#Cc1c(N)nc2c3c(sc(=N)c2c1N)NC(=O)CC3c1ccccc1 (stereo not drawn)	-11	9	10	-13	23	-22
Cc1ccccc1-n1cnnc1SCC(=O)Nc1cccnc1Cl	4	7	3	-21	9	6
CC(=O)Nc1ccc(NC(=O)c2cc([N+](=O)[O-])cc([N+](=O)[O-])c2)cc1	-24	6	-12	-3	-7	-22
COc1ccc(C2CC=C(C(C)=O)CN2S(=O)(=O)c2ccc(C)cc2)cc1 (stereo not drawn)	-3	-15	27	-7	-23	-28
O=C(Nc1ccc(N2CCOCC2)cc1)c1ccc([N+](=O)[O-])o1	-7	31	6	-33	102*	24
O=C1C=CC2(C=C1)O[C@H](Cc1ccccc1)[C@@H](Cc1ccccc1)O2	-98*	92*	96*	87*	108*	107*
Cc1ccc(S(=O)(=O)N(C)c2ccc(C(=O)NC3CCCCC3)cc2)cc1	16	8	-9	-18	9	-21
COc1ccc(CCNC(=S)N2CCN(S(=O)(=O)c3ccccc3)CC2)cc1	-7	5	6	-22	10	5
Cc1nnsc1C(=O)N/N=C/c1ccc2ccccc2c1O	-2	3	1	26	44	54*
CCN1C(=O)/C(=C/N(C)C)c2ccccc21	-3	15	4	-13	57*	-16
CCOc1ccc(C2=Nn3c(nnc3-c3ccco3)SC2)cc1	-68*	-9	-3	-16	25	-28
CCCNC(=O)C[C@@H]1C[C@@H]2c3cc(NS(=O)(=O)c4ccc(OC)cc4)ccc3O[C@@H]2[C@@H](CO)O1	-6	1	-5	-4	7	-17
COc1ccc(C=C2CS(=O)(=O)CC(=Cc3ccc(OC)cc3)C2=O)cc1	-18	86*	92*	56*	97*	88*
Cc1cc(C)c2nc(NC(=O)c3ccco3)sc2c1	5	-79	-24	15	-299	59*
